Test results published in PubChem BioAssay.
A number with no mark means an inactive call. The source made the active and inactive calls.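 Rule for the calls: active = inhibition at or above 50% relative to wild type and mutant plate controls; inactive = inhibition below 50%.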

test: inhibitors of Chlamydomonas gravitaxis, primary screen, whole organism, Chlamydomonas reinhardtii, WT vs cilia-less mutant, absorbance, 96-well (AID 463189); conditions: OD600 absorbance, 2 days, at 10 µM, active compounds read high;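 note: 0% = wild type cc124 cells in DMSO and 100% = ciliumless bld1 mutant cells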

SMILES | inhibition
O=c1cc(N2CCOCC2)oc2c(-c3ccccc3)cccc12 | 15.7%
N[C@H](CO)C(=O)O | 3.16%
COc1ccc(C(=O)NCc2cccnc2)cc1C(=O)NCc1cccnc1 | 6.89%
COc1cc(C(O)CO)ccc1OS(=O)(=O)O (stereo not given) | -4.77%
CCCCCCCCCCCCCCSCC(=O)O | 7.96%
CCC(CO)Nc1nc(NCc2ccccc2)c2ncn(C(C)C)c2n1 (stereo not given) | -6.72%
CCn1c(=O)[nH]c2cc(Cl)c(Cl)cc21 | 1.13%
CCCCCCCCCCCCCCCC(=O)NCCO | 8.85%
Ic1ccc(N2CCN(Cc3c[nH]c4ncccc34)CC2)cc1 | 7.68%
O=C(O)C1=CCCN(CCON=C(c2ccccc2)c2ccccc2)C1 | -1.19%
O=c1[nH]c2ccccc2c2ccccc12 | 6.93%
CC(C)C[C@H](N)CSSC[C@@H](N)CC(C)C | 6.54%
CN1CC(O)C(O)C(O)C1CO (stereo not given) | 10.5%
CNC(=O)[C@H]1O[C@@H](n2cnc3c(NCc4cccc(I)c4)ncnc32)C(O)[C@H]1O (stereo not given in full) | 1.77%
NC(N)=NC(=O)Cc1c(Cl)cccc1Cl | 4.12%
Nc1nc2c(ncn2COC(CO)CO)c(=O)[nH]1 | 3.53%
COC(=O)C1=C(C)NC(C)=C(C(=O)OCCN(C)Cc2ccccc2)C1c1cccc([N+](=O)[O-])c1 (stereo not given) | -0.607%
CNCC[C@@H](Oc1ccc(C(F)(F)F)cc1)c1ccccc1 | 34%
COc1ccccc1N1CCN(CCN(C(=O)C2CCCCC2)c2ccccn2)CC1 | 9.85%
Nc1c2c(nc3ccccc13)CCCC2O (stereo not given) | 2%

SMILES | inhibition
CNc1cc(NS(=O)(=O)c2ccc(N)cc2)nc(NC)n1 | -3.79%
CCSC(N)=Nc1ccc(C(F)(F)F)cc1 | 3.43%
O=C(N[C@@H](Cc1ccccc1)C(=O)CCl)OCc1ccccc1 | 0.05%
O=c1cc(-c2ccccc2)[nH]c2nc(Cl)ccc12 | 6.49%
[Li+] | -0.162%
Cc1cc(N)c2ccccc2[n+]1CCCCCCCCCCCCCC[n+]1c(C)cc(N)c2ccccc21 | 154% (active)
O=C(O)[C@@H]1C[C@@H](C(=O)O)N1 | -5.37%
CCn1ccnc1CC1COc2ccccc2O1 (stereo not given) | 5.81%
CC(=O)[C@H]1CCC2C3CC=C4C[C@@H](OS(=O)(=O)O)CC[C@]4(C)C3CC[C@@]21C (stereo not given in full) | 4.69%
O=S(=O)(O)C1CCNCC1 | 1.98%
CC(C)NCC(O)c1ccc(NS(C)(=O)=O)cc1 (stereo not given) | -0.482%
N#Cc1cc2nc(O)c(O)nc2cc1[N+](=O)[O-] | 1.78%
CC(=O)SC1CC2=CC(=O)CC[C@]2(C)C2CC[C@@]3(C)C(CC[C@@]34CCC(=O)O4)C12 (stereo not given in full) | 3.21%
CN1C2CCC1CC(OC(=O)c1c[nH]c3ccccc13)C2 (stereo not given) | 11.2%
O[Si](CCCN1CCCCC1)(c1ccc(F)cc1)C1CCCCC1 (stereo not given) | -1.85%
CNC(=O)[C@H]1O[C@@H](n2cnc3c(NCc4ccc(N)cc4)ncnc32)C(O)[C@H]1O (stereo not given in full) | -1.61%
Brc1ccc([C@H]2CN3CCSC3=N2)cc1 | 123% (active)
Clc1ccc(C(c2ccccc2Cl)C(Cl)Cl)cc1 (stereo not given) | 11.1%
N[C@H](C(=O)O)c1cc(O)cc(O)c1 | -2.67%
N#C/C(=C\c1ccc(O)c(O)c1)C(=O)NCCCNC(=O)/C(C#N)=C/c1ccc(O)c(O)c1 | 1.37%
